Source: PubChem BioAssay (NCATS)
Inconclusive results are not listed. The source made the active and inactive calls. The call rests on the fitted dose curve; in most records, active means well fitted cell-killing curve with a large enough effect; inconclusive means small, poorly fitted or top-dose-only effect, or effect the other way; inactive means no such curve, though single readings can be large or run the other way.

Experiment: Quantitative High-Throughput drug screen in 47 multiple myeloma cell lines against the NCATS MIPE library collection: VP6_DJ cell viability assay (AID 1919867); further: nearly all actives have a fitted effect of over 40% in size;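 on viability (% of DMSO): 100% = DMSO-only wells and 0% = wells with media alone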
Conditions: ATP luminescence, 48 h; series mostly up to 45.8 µM; viability (% of DMSO): at the top concentration
Summary of the method: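 Inhibition of viability over 48 h was scored by ATP content (CellTiter-Glo) in 500-cell wells. Zero and full viability were defined by media-only and DMSO-only wells.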
Potency means the concentration at half of the fitted maximal effect.

Row | SMILES | Potency | viability (% of DMSO)
1 | CC(O)C1C(=O)N2C(C(=O)O)=C(SC3CNC(C(=O)N(C)C)C3)C(C)C12 (stereo unspecified) | 2.64 µM (active) | 
2 | CNc1nccc(-c2cccnc2Oc2cc(C(=O)Nc3cccc(C(F)(F)F)c3)ccc2C)n1 | 5.26 µM (active) | 
3 | CCCCN1CCC(CNC(=O)c2c3n(c4ccccc24)CCCO3)CC1 | 10.5 µM (active) | 
4 | CCNC(=O)Nc1ccc2ncc(Nc3ccc(C)cc3)nc2n1 | 0.662 µM (active) | 
5 | CN(C)CC(C)(C)CNc1nn2c(-c3ccccc3)nnc2cc1C1CCC1 | 10.5 µM (active) | 
6 | CC1(C)O[C@@H]2C[C@@H]3[C@H]4C[C@@H](F)C5=CC(=O)C=C[C@]5(C)[C@@]4(F)[C@@H](O)C[C@]3(C)[C@]2(C(=O)CO)O1 |  | 113% (inactive)
7 | CS(=O)(=O)c1ccc(-c2cnc(N)c(C(=O)Nc3ccccc3)n2)cc1 |  | 101% (inactive)
8 | NC(=O)c1c(OCc2c(F)cc(Br)cc2F)nsc1NC(=O)NCCCCN1CCCC1 | 10.5 µM (active) | 
9 | CCN(CC)CCCCNc1ncc2cc(-c3cc(OC)cc(OC)c3)c(NC(=O)NC(C)(C)C)nc2n1 | 10.5 µM (active) | 
10 | CNC(=O)CN1CCC(Oc2cc3c(Nc4cccc(Cl)c4F)ncnc3cc2OC)CC1 | 0.0187 µM (active) | 
11 | Nc1ccn([C@@H]2O[C@H](CO)[C@H](O)C2(F)F)c(=O)n1 | 0.526 µM (active) | 
12 | COc1cccc(Nc2c(C(N)=O)cnc3c(C)cc(S(=O)(=O)c4cccc(C(=O)N(C)C)c4)cc23)c1 |  | 118% [at 23.2 µM] (inactive)
13 | NCC(=O)Nc1ccc(-n2nc(C(F)(F)F)cc2-c2ccc3c(ccc4ccccc43)c2)cc1 | 18.7 µM (active) | 
14 | Cc1c(Cn2c(C)nc3c(C(=O)O)cc(N4CCOCC4)cc32)cccc1C(F)(F)F | 4.18 µM (active) | 
15 | Cc1cc(Nc2cc(CN3CCOCC3)c3nc(C)c(Cc4ccc(Cl)cc4F)n3n2)n[nH]1 | 13.2 µM (active) | 
16 | Cc1c(NC(=O)OC[C@@H]2COCCN2)cn2ncnc(Nc3ccc4c(cnn4Cc4cccc(F)c4)c3)c12 | 1.87 µM (active) | 
17 | CC1COC2(CCN(c3nc(=O)c4cc(C(F)(F)F)cc([N+](=O)[O-])c4s3)CC2)O1 (stereo unspecified) |  | 149% (inactive)
18 | NC(=O)c1cccc2cn(-c3ccc([C@@H]4CCCNC4)cc3)nc12 | 18.7 µM (active) | 
19 | O=c1c2ccccc2nc2n1CCc1c-2[nH]c2ccccc12 |  | 108% (inactive)
20 | CC=CC1=C(C(=O)O)N2C(=O)[C@H](NC(=O)[C@H](N)c3ccc(O)cc3)[C@@H]2SC1 | 2.96 µM (active) | 
21 | Cc1cnc(-c2cnc(NCCNc3ccc(C#N)cn3)nc2-c2ccc(Cl)cc2Cl)[nH]1 | 10.5 µM (active) | 
